Assay results published in publication PMC7862700, “An all-to-all approach to the identification of sequence-specific readers for epigenetic DNA modifications on cytosine”.

Key:
Assay in all cases: DAPPL (digital affinity profiling via proximity ligation, sequencing); 10 mM Tris-HCl pH 7.5, 50 mM NaCl, 1 mM DTT, 4% glycerol, room temperature, 30 min; GST-TFs on glutathione beads, 16-mer random dsDNA library, 0.1% formaldehyde crosslink after washing; high values mean tight binding
Conditions in all cases: protein: recombinant; tags: N-terminal GST; dsDNA, one strand shown
ELK4 = target: T1, ELK4 (Homo sapiens, UniProt P28324-2 1-405)
T1 sequence: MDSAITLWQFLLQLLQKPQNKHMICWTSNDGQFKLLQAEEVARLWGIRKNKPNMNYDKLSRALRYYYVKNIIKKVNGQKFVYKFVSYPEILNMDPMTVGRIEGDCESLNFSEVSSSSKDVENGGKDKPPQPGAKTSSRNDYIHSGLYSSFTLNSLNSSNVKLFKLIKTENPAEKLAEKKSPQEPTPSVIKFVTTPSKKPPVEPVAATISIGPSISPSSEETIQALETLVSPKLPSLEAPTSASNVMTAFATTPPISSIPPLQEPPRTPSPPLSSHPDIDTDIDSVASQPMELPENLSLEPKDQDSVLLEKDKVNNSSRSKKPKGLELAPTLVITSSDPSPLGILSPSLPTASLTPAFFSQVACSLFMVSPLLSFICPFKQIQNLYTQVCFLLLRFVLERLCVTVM
Summary of the method: (§1)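 GST fusions of human transcription factors were expressed in yeast and captured with glutathione beads. Once given DNA barcodes and pooled alongside a tag-only sample, they were incubated for 30 min at room temperature with 200 nmole of a random double-stranded 16-mer DNA library in Tris/NaCl/DTT/glycerol buffer, then washed, crosslinked (0.1% formaldehyde), proximity-ligated, PCR-amplified and sequenced on an Illumina NextSeq500. The binding signal of each hexamer is its read frequency for a factor divided by its frequency for the tag-only sample.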

ELF3 = target: T2, ELF3 (Homo sapiens, UniProt P78545 1-371)
T2 sequence: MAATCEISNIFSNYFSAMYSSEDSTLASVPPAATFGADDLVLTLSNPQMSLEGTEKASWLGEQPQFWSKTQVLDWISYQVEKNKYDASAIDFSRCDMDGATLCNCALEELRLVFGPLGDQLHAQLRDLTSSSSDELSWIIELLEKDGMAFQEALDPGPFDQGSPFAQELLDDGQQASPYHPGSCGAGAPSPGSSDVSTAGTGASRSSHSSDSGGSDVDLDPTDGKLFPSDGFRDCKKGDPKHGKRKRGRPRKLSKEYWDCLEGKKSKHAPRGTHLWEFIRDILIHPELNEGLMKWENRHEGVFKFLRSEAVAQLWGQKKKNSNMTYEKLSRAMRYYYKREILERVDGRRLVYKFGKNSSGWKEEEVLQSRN
Summary of the method: as §1

ETV1 = ETV1 (Homo sapiens, UniProt P50549 1-477)
Summary of the method: as §1

ERF = target: T3, ERF (Homo sapiens, UniProt P50548 1-548)
T3 sequence: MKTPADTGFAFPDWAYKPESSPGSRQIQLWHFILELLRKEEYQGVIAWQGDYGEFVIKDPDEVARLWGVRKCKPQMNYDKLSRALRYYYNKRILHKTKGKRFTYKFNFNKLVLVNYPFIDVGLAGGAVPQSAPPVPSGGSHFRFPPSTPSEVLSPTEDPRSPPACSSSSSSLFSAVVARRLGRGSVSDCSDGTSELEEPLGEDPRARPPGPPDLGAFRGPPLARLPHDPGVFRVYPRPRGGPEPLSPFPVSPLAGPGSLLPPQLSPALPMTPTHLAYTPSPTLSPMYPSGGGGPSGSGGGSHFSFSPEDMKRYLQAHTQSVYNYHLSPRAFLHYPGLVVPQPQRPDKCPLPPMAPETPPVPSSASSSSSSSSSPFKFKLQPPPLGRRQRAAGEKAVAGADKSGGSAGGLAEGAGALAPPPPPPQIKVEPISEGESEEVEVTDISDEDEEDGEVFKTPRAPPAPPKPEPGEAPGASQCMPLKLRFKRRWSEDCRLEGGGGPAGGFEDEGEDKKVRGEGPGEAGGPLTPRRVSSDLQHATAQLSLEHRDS
Summary of the method: as §1

ETV3L = target: T4, ETV3L (Homo sapiens, UniProt Q6ZN32 1-361)
T4 sequence: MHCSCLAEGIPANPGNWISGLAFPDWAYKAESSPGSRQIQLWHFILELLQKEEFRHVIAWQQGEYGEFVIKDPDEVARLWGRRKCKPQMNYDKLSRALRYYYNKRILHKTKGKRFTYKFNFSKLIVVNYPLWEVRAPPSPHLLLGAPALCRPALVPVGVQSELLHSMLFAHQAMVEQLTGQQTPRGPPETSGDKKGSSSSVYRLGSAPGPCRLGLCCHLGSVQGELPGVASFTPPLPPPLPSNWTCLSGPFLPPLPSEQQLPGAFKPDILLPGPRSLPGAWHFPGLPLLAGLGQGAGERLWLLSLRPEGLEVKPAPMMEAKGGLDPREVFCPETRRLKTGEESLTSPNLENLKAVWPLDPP
Summary of the method: as §1

ETS2 = target: T5, ETS2 (Homo sapiens, UniProt P15036 1-469)
T5 sequence: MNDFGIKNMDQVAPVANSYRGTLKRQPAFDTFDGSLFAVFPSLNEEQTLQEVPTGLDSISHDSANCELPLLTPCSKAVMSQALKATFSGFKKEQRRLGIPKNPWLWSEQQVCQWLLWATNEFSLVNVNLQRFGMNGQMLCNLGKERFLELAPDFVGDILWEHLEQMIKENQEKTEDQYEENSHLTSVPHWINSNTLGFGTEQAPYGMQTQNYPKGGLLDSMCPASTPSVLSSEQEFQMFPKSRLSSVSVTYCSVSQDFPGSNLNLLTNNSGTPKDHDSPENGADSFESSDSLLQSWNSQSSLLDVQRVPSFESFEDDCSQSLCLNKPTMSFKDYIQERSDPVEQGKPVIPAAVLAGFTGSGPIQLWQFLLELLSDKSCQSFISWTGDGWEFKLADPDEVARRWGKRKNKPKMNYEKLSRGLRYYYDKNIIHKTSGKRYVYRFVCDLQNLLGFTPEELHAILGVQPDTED
Summary of the method: as §1

SPDEF = target: T6, SPDEF (Homo sapiens, UniProt O95238 1-335)
T6 sequence: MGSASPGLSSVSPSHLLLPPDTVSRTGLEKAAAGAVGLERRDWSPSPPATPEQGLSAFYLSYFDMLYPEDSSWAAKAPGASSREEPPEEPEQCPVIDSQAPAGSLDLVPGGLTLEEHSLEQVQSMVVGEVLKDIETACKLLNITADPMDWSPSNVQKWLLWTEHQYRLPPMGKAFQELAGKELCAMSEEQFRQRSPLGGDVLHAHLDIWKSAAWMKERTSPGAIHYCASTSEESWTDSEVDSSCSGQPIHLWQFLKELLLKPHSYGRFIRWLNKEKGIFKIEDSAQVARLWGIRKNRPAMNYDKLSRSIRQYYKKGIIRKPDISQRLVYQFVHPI
Summary of the method: as §1

ETV7 = target: T7, ETV7 (Homo sapiens, UniProt Q9Y603 1-341)
T7 sequence: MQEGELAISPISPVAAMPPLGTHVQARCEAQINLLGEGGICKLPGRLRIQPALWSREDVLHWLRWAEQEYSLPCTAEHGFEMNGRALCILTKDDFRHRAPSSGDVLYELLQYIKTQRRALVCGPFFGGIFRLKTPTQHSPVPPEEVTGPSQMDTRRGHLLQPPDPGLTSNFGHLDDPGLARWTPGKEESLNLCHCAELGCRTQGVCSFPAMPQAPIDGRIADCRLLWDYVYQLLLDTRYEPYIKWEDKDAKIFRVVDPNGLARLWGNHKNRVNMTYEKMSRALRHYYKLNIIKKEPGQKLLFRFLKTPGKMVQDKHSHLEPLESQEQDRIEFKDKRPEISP
Summary of the method: as §1

ETV3 = target: T8, ETV3 (Homo sapiens, UniProt P41162-2 1-143)
T8 sequence: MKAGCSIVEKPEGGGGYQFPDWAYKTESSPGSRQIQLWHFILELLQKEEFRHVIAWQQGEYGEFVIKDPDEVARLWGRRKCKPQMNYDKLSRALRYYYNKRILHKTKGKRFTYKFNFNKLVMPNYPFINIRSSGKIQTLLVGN
Summary of the method: as §1

Chain of ETV1 (P50549 whole entry): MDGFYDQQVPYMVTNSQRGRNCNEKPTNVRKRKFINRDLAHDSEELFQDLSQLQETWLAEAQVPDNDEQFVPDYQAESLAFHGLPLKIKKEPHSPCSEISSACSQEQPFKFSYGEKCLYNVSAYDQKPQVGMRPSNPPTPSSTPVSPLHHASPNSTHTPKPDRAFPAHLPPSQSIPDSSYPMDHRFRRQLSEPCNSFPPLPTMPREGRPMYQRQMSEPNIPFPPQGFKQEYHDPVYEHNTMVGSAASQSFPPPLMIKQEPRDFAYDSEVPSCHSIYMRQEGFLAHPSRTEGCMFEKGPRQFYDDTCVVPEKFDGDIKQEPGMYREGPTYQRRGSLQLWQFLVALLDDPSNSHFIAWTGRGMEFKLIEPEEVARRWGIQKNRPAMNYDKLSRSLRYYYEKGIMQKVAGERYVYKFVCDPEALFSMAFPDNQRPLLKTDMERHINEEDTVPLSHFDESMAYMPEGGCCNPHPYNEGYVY

In the case of AGCGAT, the binding signal (ELK4) is reported as 1.07 fold enrichment (6-mer frequency, TF over GST control), the binding signal (ELF3) is reported as 1.2 fold enrichment (6-mer frequency, TF over GST control) and the binding signal (ETV1) is reported as 1.02 fold enrichment (6-mer frequency, TF over GST control). The binding signal (ERF) was 1.09 fold enrichment (6-mer frequency, TF over GST control), the binding signal (ETV3L) was 1.1 fold enrichment (6-mer frequency, TF over GST control) and the binding signal (ETS2) was 1.09 fold enrichment (6-mer frequency, TF over GST control). For the same sequence, the binding signal (SPDEF) was 1.08 fold enrichment (6-mer frequency, TF over GST control), the binding signal (ETV7) was 1.09 fold enrichment (6-mer frequency, TF over GST control) and the binding signal (ETV3) was 1.02 fold enrichment (6-mer frequency, TF over GST control).
